Source: the supplement of paper PMC10849652
The full data set covers some 7,900 targets. This sample favours those with a hit. About 0.6% of all pairs of compound and target were hits. Values without a mark were called inactive.

Assays:
Assay in all cases: log2 fold change, soluble protein after heating vs DMSO (PISA); higher = thermal stabilisation; K562 cells, 10 uM, 30 min; active = over 0.2 and 3.5 SD of the protein, either way, in both replicates (recomputed)
erlotinib = compound: C#Cc1cccc(Nc2ncnc3cc(OCCOC)c(OCCOC)cc23)c1 [erlotinib]
Outline: (§1)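 K562 cells at 2×10^6 cells/mL were exposed to 10 μM compound for 30 min, then aliquots were heated for 3 min across 48°C-58°C, pooled, and extracted in PBS containing 0.5% NP-40 at 4°C. The supernatant after 21,000xg for 90 min was taken as soluble protein and measured by TMTpro 16plex LC-MS/MS with channel sums equalised. Thermal stability is reported relative to control samples, with values from duplicates. Fold changes are given on a log2 scale.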

[1] = compound: C/C(=N\NC(=O)C1=CC(=CC=C1)S(=O)(=O)N2CCOCC2)/C3=C(C=CC(=C3)Cl)O
Outline: as §1

[2] = compound: C1=CC(=C(C=C1Cl)C2=NC3=NC=CN=C3C(=N2)NC4=CC=NC=C4)F
Outline: as §1

[3] = compound: C1=CC(=CC=C1C2=NC3=C(N2)C=C(C=C3)C(=O)N)OC4=CC=C(C=C4)Cl
Outline: as §1

[4] = compound: C1=CC2=C(C=CC(=C2)/C=C\3/C(=O)NC(=NCC4=CC=CS4)S3)N=C1
Outline: as §1

[5] = compound: C1=CC2=NC=CN=C2C=C1/C=C/3\C(=O)NC(=O)S3
Outline: as §1

[6] = compound: C1=CC=C(C=C1)C2=NC(=C(N2)C3=CC=NC=C3)C4=CC(=C(C=C4)Cl)O
Outline: as §1

[7] = compound: C1=CC=C2C(=C1)C3=NNC4=CC=CC(=C43)C2=O
Outline: as §1

[8] = compound: C1CCN(C1)C(=O)NC2=CC=CC(=C2)NC3=NC=C(C(=N3)NCCC4=CN=CN4)Br
Outline: as §1

[9] = compound: C1CN(CCC1(CC2=CC=C(C=C2)Cl)N)C3=NC=NC4=C3C=CN4
Outline: as §1

IRAK-1-4 Inhibitor I = compound: C1COCCN1CCN2C3=CC=CC=C3N=C2NC(=O)C4=CC(=CC=C4)[N+](=O)[O-] [IRAK-1-4 Inhibitor I]
Outline: as §1

ibrutinib = compound: C=CC(=O)N1CCC[C@@H](n2nc(-c3ccc(Oc4ccccc4)cc3)c3c(N)ncnc32)C1 [ibrutinib]
Outline: as §1

[10] = compound: CC(=O)c1cnc2ccc(-c3cc(Cl)c(O)c(Cl)c3)nc2c1N[C@H]1CC[C@H](CN(C)C)CC1
Outline: as §1

ralimetinib = compound: CC(C)(C)Cn1c(N)nc2ccc(-c3[nH]c(C(C)(C)C)nc3-c3ccc(F)cc3)nc21 [ralimetinib]
Outline: as §1

[11] = compound: CC(C)(O)CC(=O)NCCn1ccc2ncnc(Nc3ccc(Oc4cccc(C(F)(F)F)c4)c(Cl)c3)c21
Outline: as §1

[12] = compound: CC(C)C1=C2N=C(C=C(N2N=C1)NCC3=CC=CC=C3)NCCCCCCN
Outline: as §1

[13] = compound: CC(C)C[C@@H](C=O)NC(=O)[C@H](CC(C)C)NC(=O)[C@H](CC(C)C)NC(=O)OCc1ccccc1
Outline: as §1

pinometostat = compound: CC(C)N(C[C@H]1O[C@@H](n2cnc3c(N)ncnc32)[C@H](O)[C@@H]1O)[C@H]1C[C@@H](CCc2nc3cc(C(C)(C)C)ccc3[nH]2)C1 [pinometostat]
Outline: as §1

[14] = compound: CC1=C(C(CC(=O)N1)C2=CC=C(C=C2)C(F)(F)F)C(=O)NC3=C(C=C4C(=C3)C=NN4)F
Outline: as §1

[15] = compound: CC1=C(C2=C(C=C1)C(=O)C3=CC=CC=C3N2CCCN)C
Outline: as §1

Sequence of UniProt Q8WWY3 (Q8WWY3 whole entry, looked up): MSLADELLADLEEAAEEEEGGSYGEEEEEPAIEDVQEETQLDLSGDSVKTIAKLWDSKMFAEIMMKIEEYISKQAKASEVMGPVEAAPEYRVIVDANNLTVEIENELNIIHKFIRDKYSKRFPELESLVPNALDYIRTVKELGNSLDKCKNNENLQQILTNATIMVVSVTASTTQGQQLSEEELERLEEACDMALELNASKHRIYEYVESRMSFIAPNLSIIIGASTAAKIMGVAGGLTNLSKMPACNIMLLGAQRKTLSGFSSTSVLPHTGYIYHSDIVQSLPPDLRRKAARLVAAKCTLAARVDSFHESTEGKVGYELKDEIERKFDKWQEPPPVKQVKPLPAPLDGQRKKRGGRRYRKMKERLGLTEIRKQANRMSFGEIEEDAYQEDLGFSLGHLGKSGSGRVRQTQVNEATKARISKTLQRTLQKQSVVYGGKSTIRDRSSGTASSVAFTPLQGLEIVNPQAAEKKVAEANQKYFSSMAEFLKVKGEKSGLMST
Sequence of UniProt P0CAP2 (P0CAP2 whole entry, looked up): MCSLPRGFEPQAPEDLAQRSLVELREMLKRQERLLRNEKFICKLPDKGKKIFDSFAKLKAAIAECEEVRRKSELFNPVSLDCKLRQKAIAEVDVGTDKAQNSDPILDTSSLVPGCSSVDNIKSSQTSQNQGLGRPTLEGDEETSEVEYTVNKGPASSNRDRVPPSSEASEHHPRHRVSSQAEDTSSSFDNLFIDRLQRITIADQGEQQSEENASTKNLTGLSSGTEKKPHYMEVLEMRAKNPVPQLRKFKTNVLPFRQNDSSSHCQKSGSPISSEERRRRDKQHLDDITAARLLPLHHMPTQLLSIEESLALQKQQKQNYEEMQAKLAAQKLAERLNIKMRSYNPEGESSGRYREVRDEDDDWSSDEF
Sequence of UniProt Q9H0R6 (Q9H0R6 whole entry, looked up): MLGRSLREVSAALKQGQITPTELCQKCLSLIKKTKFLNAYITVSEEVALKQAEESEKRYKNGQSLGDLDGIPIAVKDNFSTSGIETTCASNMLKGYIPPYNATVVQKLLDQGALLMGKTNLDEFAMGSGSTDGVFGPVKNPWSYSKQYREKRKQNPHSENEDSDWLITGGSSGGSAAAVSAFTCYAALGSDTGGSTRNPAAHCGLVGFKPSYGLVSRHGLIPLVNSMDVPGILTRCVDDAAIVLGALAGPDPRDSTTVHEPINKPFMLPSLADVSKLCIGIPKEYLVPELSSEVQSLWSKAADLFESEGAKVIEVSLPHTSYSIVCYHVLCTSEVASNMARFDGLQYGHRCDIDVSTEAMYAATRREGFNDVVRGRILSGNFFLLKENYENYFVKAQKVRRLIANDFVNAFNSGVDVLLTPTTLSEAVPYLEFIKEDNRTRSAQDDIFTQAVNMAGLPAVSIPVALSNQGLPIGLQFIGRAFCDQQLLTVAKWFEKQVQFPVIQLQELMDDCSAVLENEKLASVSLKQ
Sequence of UniProt P46019 (P46019 whole entry, looked up): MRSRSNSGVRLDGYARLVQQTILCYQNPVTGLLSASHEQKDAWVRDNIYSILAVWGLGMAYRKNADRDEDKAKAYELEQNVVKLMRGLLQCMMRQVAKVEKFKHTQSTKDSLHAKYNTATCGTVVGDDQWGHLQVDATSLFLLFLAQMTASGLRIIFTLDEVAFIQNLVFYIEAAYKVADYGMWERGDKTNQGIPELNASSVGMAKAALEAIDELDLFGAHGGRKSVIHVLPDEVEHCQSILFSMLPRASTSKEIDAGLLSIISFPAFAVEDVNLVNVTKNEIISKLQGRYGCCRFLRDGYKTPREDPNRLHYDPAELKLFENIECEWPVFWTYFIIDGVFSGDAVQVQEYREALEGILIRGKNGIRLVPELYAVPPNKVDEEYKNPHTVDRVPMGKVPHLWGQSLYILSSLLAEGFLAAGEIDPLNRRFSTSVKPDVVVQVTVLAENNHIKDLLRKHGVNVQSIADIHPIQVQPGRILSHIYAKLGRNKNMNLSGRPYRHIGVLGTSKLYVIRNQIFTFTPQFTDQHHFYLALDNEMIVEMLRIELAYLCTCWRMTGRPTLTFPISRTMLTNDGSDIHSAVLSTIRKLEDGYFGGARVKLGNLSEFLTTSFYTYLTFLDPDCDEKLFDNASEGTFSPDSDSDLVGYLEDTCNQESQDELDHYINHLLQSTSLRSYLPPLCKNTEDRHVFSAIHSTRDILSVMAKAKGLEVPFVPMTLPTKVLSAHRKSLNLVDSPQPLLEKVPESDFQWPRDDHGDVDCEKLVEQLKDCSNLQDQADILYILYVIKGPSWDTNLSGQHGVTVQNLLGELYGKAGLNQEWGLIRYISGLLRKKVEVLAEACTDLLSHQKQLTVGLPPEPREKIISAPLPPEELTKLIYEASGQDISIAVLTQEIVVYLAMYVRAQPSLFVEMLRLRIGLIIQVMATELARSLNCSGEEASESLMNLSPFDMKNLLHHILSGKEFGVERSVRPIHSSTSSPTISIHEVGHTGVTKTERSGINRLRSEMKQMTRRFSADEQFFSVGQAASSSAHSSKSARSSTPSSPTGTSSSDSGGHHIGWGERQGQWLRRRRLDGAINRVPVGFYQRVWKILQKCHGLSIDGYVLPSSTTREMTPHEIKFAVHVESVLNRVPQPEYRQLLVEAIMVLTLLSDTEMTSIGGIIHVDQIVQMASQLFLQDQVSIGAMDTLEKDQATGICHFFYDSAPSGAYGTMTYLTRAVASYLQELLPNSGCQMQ
Sequence of UniProt O43741 (O43741 whole entry, looked up): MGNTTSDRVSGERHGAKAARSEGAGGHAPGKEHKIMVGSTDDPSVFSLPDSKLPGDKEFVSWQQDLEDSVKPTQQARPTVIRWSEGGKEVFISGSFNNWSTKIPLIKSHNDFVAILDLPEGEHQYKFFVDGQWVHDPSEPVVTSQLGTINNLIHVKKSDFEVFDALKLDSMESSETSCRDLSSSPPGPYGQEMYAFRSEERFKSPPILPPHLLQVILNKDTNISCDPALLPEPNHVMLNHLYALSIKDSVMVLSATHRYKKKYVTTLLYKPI
Sequence of UniProt Q9H300 (Q9H300 whole entry, looked up): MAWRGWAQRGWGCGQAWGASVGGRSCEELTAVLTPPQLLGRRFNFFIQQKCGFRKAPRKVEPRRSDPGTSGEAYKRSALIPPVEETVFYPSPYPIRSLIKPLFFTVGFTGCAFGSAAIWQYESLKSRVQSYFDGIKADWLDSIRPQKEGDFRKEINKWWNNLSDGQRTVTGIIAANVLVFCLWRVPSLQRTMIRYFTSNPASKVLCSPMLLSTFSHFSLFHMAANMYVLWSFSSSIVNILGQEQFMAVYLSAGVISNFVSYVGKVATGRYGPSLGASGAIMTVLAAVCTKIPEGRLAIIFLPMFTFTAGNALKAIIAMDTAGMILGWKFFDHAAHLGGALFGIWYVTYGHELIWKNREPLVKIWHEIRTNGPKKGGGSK
Sequence of UniProt Q99575 (Q99575 whole entry, looked up): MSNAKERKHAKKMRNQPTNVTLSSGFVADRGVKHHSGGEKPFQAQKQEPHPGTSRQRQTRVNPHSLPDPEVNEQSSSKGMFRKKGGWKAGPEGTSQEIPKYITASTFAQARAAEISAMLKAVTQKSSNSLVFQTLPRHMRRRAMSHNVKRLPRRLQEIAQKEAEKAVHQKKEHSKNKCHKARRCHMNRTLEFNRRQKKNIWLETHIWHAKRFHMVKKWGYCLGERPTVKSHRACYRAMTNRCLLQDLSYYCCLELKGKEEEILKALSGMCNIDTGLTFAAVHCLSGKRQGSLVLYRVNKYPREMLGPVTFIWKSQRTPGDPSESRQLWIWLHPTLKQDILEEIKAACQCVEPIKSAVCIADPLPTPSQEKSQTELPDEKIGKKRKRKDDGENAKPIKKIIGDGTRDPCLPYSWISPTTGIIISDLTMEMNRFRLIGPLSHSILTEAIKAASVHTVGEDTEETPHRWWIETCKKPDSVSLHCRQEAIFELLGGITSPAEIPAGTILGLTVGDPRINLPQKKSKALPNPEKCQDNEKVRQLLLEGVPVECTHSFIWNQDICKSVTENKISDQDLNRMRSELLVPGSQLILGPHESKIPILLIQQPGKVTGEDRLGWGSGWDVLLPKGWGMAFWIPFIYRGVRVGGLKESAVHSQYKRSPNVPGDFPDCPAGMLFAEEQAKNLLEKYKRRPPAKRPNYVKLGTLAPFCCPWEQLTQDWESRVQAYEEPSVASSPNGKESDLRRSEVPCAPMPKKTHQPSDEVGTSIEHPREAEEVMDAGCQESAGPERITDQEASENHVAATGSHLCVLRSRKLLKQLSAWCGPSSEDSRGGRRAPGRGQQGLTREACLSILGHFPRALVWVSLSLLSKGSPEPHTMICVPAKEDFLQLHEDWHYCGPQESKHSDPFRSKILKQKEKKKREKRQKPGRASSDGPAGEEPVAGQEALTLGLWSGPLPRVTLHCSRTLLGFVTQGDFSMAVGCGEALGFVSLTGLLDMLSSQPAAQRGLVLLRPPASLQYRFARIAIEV
Sequence of UniProt Q6GMV3 (Q6GMV3 whole entry, looked up): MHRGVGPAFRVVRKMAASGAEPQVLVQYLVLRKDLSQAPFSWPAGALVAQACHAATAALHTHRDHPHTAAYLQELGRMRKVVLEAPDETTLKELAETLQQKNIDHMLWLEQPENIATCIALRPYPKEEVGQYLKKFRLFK
Sequence of UniProt Q15172 (Q15172 whole entry, looked up): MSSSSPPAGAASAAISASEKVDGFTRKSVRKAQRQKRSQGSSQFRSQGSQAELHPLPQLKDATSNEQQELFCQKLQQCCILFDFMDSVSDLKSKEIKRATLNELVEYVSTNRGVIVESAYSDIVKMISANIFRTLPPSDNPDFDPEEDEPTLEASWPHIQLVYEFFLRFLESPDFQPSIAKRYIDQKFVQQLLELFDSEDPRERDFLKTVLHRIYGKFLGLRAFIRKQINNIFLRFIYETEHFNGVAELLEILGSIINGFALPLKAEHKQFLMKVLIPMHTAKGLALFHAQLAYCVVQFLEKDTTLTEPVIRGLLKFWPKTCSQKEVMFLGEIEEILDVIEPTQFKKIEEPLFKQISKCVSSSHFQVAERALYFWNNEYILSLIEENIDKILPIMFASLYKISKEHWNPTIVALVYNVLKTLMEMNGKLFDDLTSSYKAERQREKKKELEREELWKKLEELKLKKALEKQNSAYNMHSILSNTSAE

Target	log2 fold change (erlotinib)	log2 fold change [1]	log2 fold change [2]	log2 fold change [3]	log2 fold change [4]	log2 fold change [5]	log2 fold change [6]	log2 fold change [7]	log2 fold change [8]	log2 fold change [9]	log2 fold change (IRAK-1-4 Inhibitor I)	log2 fold change (ibrutinib)	log2 fold change [10]	log2 fold change (ralimetinib)	log2 fold change [11]	log2 fold change [12]	log2 fold change [13]	log2 fold change (pinometostat)	log2 fold change [14]	log2 fold change [15]
PLCG1 isoform 2 (UniProt P19174)	0.052	-0.054	-0.09	0.067	0.119	0.029	0.006	0.017	0.052	-0.06	-0.079	0.03	0.041	-0.042	-0.362 (active)	-0.23	0.007	0.069	0.023	-0.027
PTP4A1 (UniProt Q93096)	0.053	0.083	0.134	0.037	-0.042	0.038	0.062	0.027	-0.096	-0.127	-0.011	-0.05	0.092	-0.096	0.013	-0.049	-0.062	-0.02	0.008	-0.179
PAK4 (UniProt O96013)	0.155	-0.066	0.017	-0.04	0.015	0.048	-0.068	-0.013	0.062	-0.03	0.038	-0.032	0.173	-0.084	0	0.015	0.07	0.016	-0.052	0.049
PDE2A (UniProt O00408)	-0.055	-0.521 (active)	-0.011	-0.034	0.161	-0.099	0.137	0.113	-0.077	0.184	0.083	0.026	-0.001	0.12	-0.082	0.014	-0.009	-0.007	-0.064	0.043
PARL (UniProt Q9H300)	-0.019	0.015	0.011	-0.011	0.016	0.044	0.026	-0.012	0.015	0.017	0.019	0.007	0.003	-0.022	-0.003	-0.233 (active)	0.005	-0.006	0.059	0.017
POLR2G (UniProt P62487)	-0.041	-0.011	-0.001	0.025	-0.078	0.044	0.063	0.014	-0.033	0.071	0.001	0.078	0.329 (active)	-0.052	-0.011	0.371 (active)	0.012	-0.044	-0.053	0.268
PML (UniProt P29590)	0.045	-0.073	0.015	-0.022	-0.043	0.071	0.033	0.007	0.002	-0.005	0.031	0.006	0.052	0.045	0.012	-0.025	-0.05	-0.021	0.07	-0.035
PHKA2 (UniProt P46019)	-0.077	0.029	0.041	-0.008	-0.011	0.041	-0.028	-0.026	0.004	0.004	0.053	-0.095	0.049	0.011	-0.1	-0.143	0.065	0.138	0.176	0.028
PPP2R5E (UniProt Q16537)	0.017	0.096	0.005	-0.061	-0.007	0	0.075	0.054	-0.013	0.056	-0.01	-0.001	-0.033	-0.029	-0.046	-0.144	0.019	0.015	0.028	0.136
PSMC4 (UniProt P43686)	-0.05	-0.092	-0.052	-0.004	-0.023	-0.032	-0.011	0.006	0.04	-0.041	-0.056	-0.012	0.022	0.014	0.029	0.034	-0.249 (active)	0.025	0.02	0.016
PELO (UniProt Q9BRX2)	0.153	0.017	-0.108	0.074	0.105	-0.104	0.079	0.021	-0.097	-0.058	-0.073	0.071	-0.106	0.122	-0.128	-0.361 (active)	0.058	0.201	0.019	0.088
PNPLA8 (UniProt Q9NP80)	0.101	0.031	0.014	-0.029	0.008	0	0.089	0.022	0.018	0.037	-0.022	-0.049	0.151	-0.005	-0.071	-0.06	0.003	0.064	-0.008	0.043
PSMB4 (UniProt P28070)	-0.056	-0.024	-0.003	0.001	-0.024	-0.035	-0.028	0.001	0.008	0.037	-0.021	0.006	0.044	-0.008	0.045	0.065	-0.043	0.03	0.013	0.018
PIK3R1 (UniProt P27986)	0.01	0.033	0.025	0.048	0.036	0.14	-0.022	-0.027	-0.024	0.05	0.032	-0.004	0.077	0.038	-0.04	-0.011	0.027	0.083	0.004	0.072
PLK1 (UniProt P53350)	-0.027	0.035	0.006	0.079	-0.041	-0.017	-0.018	0.058	-0.003	-0.039	-0.035	0.022	-1.17 (active)	0.006	-0.011	0.186	0.015	0.019	0.005	0.144
POLR2M (UniProt P0CAP2)	-0.042	-0.033	-0.054	0.004	0.05	0.055	0.041	-0.009	0.017	-0.024	-0.022	-0.017	0.067	0.016	0.001	0.059	0.058	-0.02	0.067	0
PIGG (UniProt Q5H8A4)	-0.002	0.016	-0.009	0.027	0.023	0.014	-0.013	-0.003	-0.016	0.067	0.004	-0.039	-0.032	0.168	0.015	-0.046	0.005	0.027	0.011	0.018
QRICH1 (UniProt Q2TAL8)	0.066	0.361	-0.023	0	0.282	0.059	-0.053	-0.007	0.014	-0.076	-0.108	-0.024	0.048	0.055	-0.237	-0.321	0.08	0.026	0.029	-0.08
PDLIM7 (UniProt Q9NR12)	0.013	0.039	0.1	-0.037	-0.01	0.002	0.073	0.016	-0.01	0.133	0.017	0.005	-0.054	0.08	-0.035	0.024	-0.045	-0.019	0.004	0.065
QRSL1 (UniProt Q9H0R6)	0.024	0.052	0.118	-0.002	0.06	-0.023	0.071	-0.032	0.017	-0.116	0.016	0.023	-0.025	0.001	-0.071	-0.231 (active)	-0.003	-0.087	0.041	0.025
PRPF31 (UniProt Q8WWY3)	0.105	0.194	0.05	0	0.217	0	0.027	0.076	-0.067	0.129	-0.066	-0.028	-0.3	0.069	-0.144	-0.387	0.004	0	-0.016	-0.271
PEX7 (UniProt O00628)	0.021	0.034	0.034	0.276 (active)	0.08	-0.117	0.039	-0.041	-0.031	0.063	0.03	-0.092	-0.106	-0.064	-0.057	-0.006	0.003	-0.034	0.025	0.033
PRKAB2 (UniProt O43741)	-0.054	0.29	0.103	0.032	-0.022	-0.115	0.203	0.144	-0.218	0.064	0.003	0.054	-0.115	0.223	-0.117	-0.028	-0.175	-0.065	0.032	-0.053
PTRHD1 (UniProt Q6GMV3)	-0.002	0.005	0.37 (active)	0.046	0.134	0.045	0.121	-0.032	-0.017	-0.012	0.155	0.004	-0.048	-0.049	-0.022	0.139	-0.01	0.003	0.054	0.184
POP1 (UniProt Q99575)	-0.01	0.028	-0.015	0.029	-0.011	0.022	0.017	-0.016	0	-0.01	-0.024	0	0.001	0.029	-0.006	0.013	-0.03	0.003	0.008	-0.271 (active)
PPP2R5A (UniProt Q15172)	0.011	0.098	0.009	-0.022	0.018	0.055	0.078	0.017	0	-0.015	0.005	-0.024	0.004	0.066	-0.16	-0.193	0.023	0.025	0.02	0.071
